Assay outcomes (PubChem)
Only some compounds are listed: those with a hit (about 3.1% of all), similar ones and a draw of the others.
RAD54 inh – inhibitors of human RAD54 branch migration | Q92698 | RAD54 Holliday junction branch migration, FAM/BHQ fluorescence | inhibition, % at 10.4 µM | hit rate 0.14% among 360,000 | AID 602329;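 active means mean normalized replicate activity at least 40 and at least half of replicates scoring 40 or more; inconclusive means only one of the two criteria met; inactive means mean below 40 and under half of replicates reaching 40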;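 further: 0% = median of neutral control wells and 100% = median of positive control wells; inhibitors cause a drop in the FAM fluorescence signal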
INS-1E GSIS act – primary screen for activators of insulin secretion dependent on glucose, INS-1E cells, GLuc reporter luminescence. INS-1E GLuc reporter insulin secretion, 2-3 h. hit rate 0.61% among 370,000. activation, % at 16.6 µM;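 active means lowest replicate activation of at least 40%, so every replicate reaches that level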;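 further: 0% = median of neutral control wells and 100% = median of IBMX positive control wells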
RAD52 inh – RAD52 (human) annealing inhibition | AID 651710 | hit rate 0.46% among 360,000 | recombinant RAD52 DNA annealing, FRET fluorescence | inhibition, % at 18.7 µM | P43351;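 active means every replicate showing at least 50% inhibition; inconclusive means mean inhibition at least 50% but not in every replicate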
Target sequence (P43351 whole entry, looked up): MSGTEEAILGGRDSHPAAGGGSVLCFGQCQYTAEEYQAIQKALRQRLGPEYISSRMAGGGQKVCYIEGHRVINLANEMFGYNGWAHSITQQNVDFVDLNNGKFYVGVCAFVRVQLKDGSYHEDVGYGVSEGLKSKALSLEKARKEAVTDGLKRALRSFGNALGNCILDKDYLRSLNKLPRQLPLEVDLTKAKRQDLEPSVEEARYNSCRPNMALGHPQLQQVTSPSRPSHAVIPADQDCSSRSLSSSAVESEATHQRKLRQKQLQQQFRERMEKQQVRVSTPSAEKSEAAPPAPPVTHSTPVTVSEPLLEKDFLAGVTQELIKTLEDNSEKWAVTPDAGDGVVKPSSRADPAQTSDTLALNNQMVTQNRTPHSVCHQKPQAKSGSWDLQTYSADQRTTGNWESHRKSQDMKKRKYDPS
dFosB act – mouse delta FosB homodimer activation; P13346; purified delta FosB, TAMRA-CDK5 oligo fluorescence polarization; percent of positive-control signal above neutral wells; activation, % at 25 µM; hit rate 0.99% among 340,000;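 active means mean activation above about 17%, with every replicate also reaching it, limit read from the data, passing the limit was not always enough; inconclusive means only one of the two conditions met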
MLL AF4-AF9 inh – MLL-AF4/AF9 protein interaction inhibition; inhibition, % at 10 µM; hit rate 0.47% among 350,000; AlphaScreen, biotin-AF4 peptide binding to FLAG-AF9; P42568;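 active means every replicate reaching a set inhibition limit, whatever the replicate mean, cut at about 25% in these data; inconclusive means mean inhibition reaches that limit but some replicates miss it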;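 further: 0% = plate neutral control median and 100% = total signal loss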
DENV2 CPE – DENV2-induced cell death inhibition; CPE inhibition, % at 9.99 µM; DENV2-infected cells, cytopathic effect rescue, plate reader; hit rate 1.7% among 350,000; in the data active means CPE inhibition above about 20%, passing the limit was not always enough; inconclusive means no clear call, values can overlap the other calls; tested in BHK-21 cells;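 further: 0% = median of neutral control wells and 100% = median of positive control wells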
The depositor's hits bear a star; ? = inconclusive; . = no result given.

SMILES	RAD54 inh	INS-1E GSIS act	RAD52 inh	dFosB act	MLL AF4-AF9 inh	DENV2 CPE
O=C(c1ccc(Cl)cc1)c1cnc(-c2ccccc2)s1	6	.	.	-4	.	.
COc1cc(NS(=O)(=O)c2ccc(NC(=S)NC(=O)c3sc4ccccc4c3Cl)cc2)nc(OC)n1	2	27	.	-3	.	.
COCC#Cc1ccc([C@H]2[C@H]3CN(Cc4cncnc4)CCCCN3[C@H]2CO)cc1	-2	3	-9	.	-2	21*
CC(=O)N1Cc2cc(C(=O)NCC(F)(F)F)nc(-c3cccc(-c4cncnc4)c3)c2[C@@H]1CCO	.	-3	-3	.	2	21*
CO[C@H](CN(C)C(=O)c1cnccn1)[C@@H](C)CN([C@H](C)CO)S(=O)(=O)c1ccccc1	7	4	-3	.	0	-3
Cc1cc2oc(=O)cc(CN3CCOCC3)c2c(C)c1Cl	-21	41*	-13	-16	-2	?
O=C(C[C@@H]1C[C@H]2c3cc(NC(=O)C4CCOCC4)ccc3O[C@H]2[C@@H](CO)O1)NCc1cccc(F)c1	9	-3	4	.	-8	8
CN1C(=O)[C@H]2[C@@H](c3ccccc3)N[C@]3(CCCN(Cc4ccco4)C3=O)[C@H]2C1=O	-7	4	-4	.	2	-14
Cn1c(CNc2cccc(C(F)(F)F)c2)n[nH]c1=S	.	-9	14	-7	-5	-3
CC(O)(c1cccc(F)c1)c1nc(/C=C/c2ccccc2)cs1 (stereo unspecified)	3	-10	-16	.	5	22*
C[C@@H]1CN([C@H](C)CO)S(=O)(=O)c2ccc(C#C[C@@H](C)O)cc2O[C@H]1CN(C)Cc1ccccn1	12	12	2	.	-3	30*
CCN1CCN(c2cc(C)c3cc(NC(=O)c4ccc(OC)c(OC)c4)ccc3n2)CC1	58*	.	8	-1	7	3
CCc1ccc(OCC(=O)NC(=S)Nc2ccc(C)cc2C)c(Br)c1	-6	41*	.	-8	.	.
C[C@@H]1CCCCO[C@H](CN(C)Cc2ccccc2)[C@H](C)CN([C@@H](C)CO)C(=O)c2cc(NC(=O)CCC(F)(F)F)ccc2O1	.	2	.	.	.	.
CCc1nnc(NC(=O)CSc2nc3cc4c(cc3cc2CC)OCCO4)s1	-6	49*	.	-30	.	.
CCCNC(=O)N1CC2(CN(CC3CCCC3)C2)c2c(n(C)c3cc(OC)ccc23)[C@H]1CO	.	-15	16	.	28*	-11
COc1cccc(-c2ccc([C@@H]3[C@@H](CO)N4CCCCN(S(=O)(=O)c5cn(C)cn5)C[C@H]34)cc2)c1	-12	5	-6	.	-11	73*
Cc1ccccc1C(=O)Nc1nnc(-c2ccc(C(C)(C)C)cc2)s1	1	137*	.	1	.	.
COc1ccc(S(=O)(=O)N(C)C[C@@H]2Oc3ccc(NC(=O)CCC(F)(F)F)cc3CC(=O)N([C@@H](C)CO)C[C@H]2C)cc1	1	-12	12	.	-2	25*
Cn1c(=O)c2cc(S(=O)(=O)NC(C(=O)Nc3cccc(F)c3)c3ccccc3)ccc2n(C)c1=O (stereo unspecified)	-5	-14	-148	-5	-1	78*
CCCCn1nc(C(=O)NC2CCCCC2)c2ccccc2c1=O	3	.	7	.	-3	-12
C[C@H](NC(=O)[C@@H]1[C@@H](CO)[C@@H]2Cn3c(ccc(-c4ccccc4F)c3=O)[C@H]1N2)c1ccccc1	-7	13	5	.	-2	-6
C[C@@H]1CN([C@H](C)CO)S(=O)(=O)c2ccc(C#Cc3ccc(F)cc3)cc2O[C@@H]1CN(C)C(=O)CN(C)C	5	53	65*	.	15	-2
CCCNC(=O)N(C)C[C@H]1Oc2cc(C#Cc3ccccn3)ccc2S(=O)(=O)N([C@@H](C)CO)C[C@@H]1C	4	13	-12	.	-4	11
COc1c(Cl)cc(Br)c(OC)c1C(=O)NC(=O)Nc1nc(C)cc(C)n1	.	28	15	3	-4	32*
SMILES	RAD54 inh	INS-1E GSIS act	RAD52 inh	dFosB act	MLL AF4-AF9 inh	DENV2 CPE
CO[C@H]1CN(C)C(=O)c2cc(NC(=O)C3CCOCC3)ccc2OC[C@H](C)N(C)C[C@H]1C	-9	27	6	.	0	-1
C[C@@H]1CN([C@@H](C)CO)S(=O)(=O)c2ccc(C#Cc3ccc(F)cc3)cc2O[C@H]1CN(C)C	-2	-15	21	.	8	-9
Cc1noc(C)c1NC(=O)N(C)C[C@H]1Oc2c(NS(=O)(=O)c3ccccc3)cccc2C(=O)N([C@@H](C)CO)C[C@H]1C	11	8	2	.	0	28*
C[C@@H]1CCCCO[C@@H](CN(C)C(=O)Nc2ccc3c(c2)OCO3)[C@@H](C)CN([C@@H](C)CO)C(=O)c2cc(NC(=O)Nc3cccc4ccccc34)ccc2O1	.	12	-11	.	-2	61*
NC(=S)N=Nc1c(O)n(Cc2ccccc2)c2ccccc12	0	2	-15	-9	-13	63*
CCN(C(=O)CSc1nncn1-c1ccccc1)C1CCS(=O)(=O)C1 (stereo unspecified)	1	12	8	-1	-20	85*
O=C(NCCCN1CCOCC1)C1CCC(=O)N1CCc1ccccc1 (stereo unspecified)	7	-7	12	-2	6	29*
COCCn1c(-c2ccc(Br)cc2)csc1=Nc1cccnc1	.	-1	-22	-9	13	6
C[C@H]1CN([C@@H](C)CO)C(=O)c2cccc(NC(=O)Nc3ccc(F)cc3)c2O[C@@H]1CN(C)C(=O)Nc1ccc(F)cc1	0	-6	21	.	0	-1
Cc1ccc(S(=O)(=O)N2CCN(c3nc(CN4CCCC4)nc4sc(C)c(C)c34)CC2)cc1	-2	-27	-29	10	9	6
CCN(CC)CCNC(=O)c1c(C)n(-c2ccccc2)c2cc(Br)c(OC)cc12	10	1	.	26*	.	.
CO[C@@H]1CN(C)C(=O)c2cc(NC(=O)C3CCOCC3)ccc2OC[C@@H](C)N(C)C[C@@H]1C	-1	11	4	.	-1	36*
